Assay results from PubChem BioAssay (NCATS).
Results filed as inconclusive are left out. Active and inactive are the calls of the source. Unless noted, the call rests on the fitted dose curve; in most records, active means well fitted curve in the direction sought with a large enough effect; inconclusive means small, poorly fitted or top-dose-only effect, or another doubt; inactive means no such curve, though single readings can be large; an effect the other way counts as inactive or inconclusive.

Legend:
[1] = target: Lysosomal acid glucosylceramidase (Homo sapiens) (UniProt P04062); assay: Glucocerebrosidase-p2 (AID 348; in the data active means potency below about 10 µM; further: potency means the concentration at half of the fitted maximal effect); conditions: purified GBA, blue fluorogenic substrate, 40 min
Lysosomal acid glucosylceramidase (Homo sapiens), sequence (P04062 whole entry, looked up): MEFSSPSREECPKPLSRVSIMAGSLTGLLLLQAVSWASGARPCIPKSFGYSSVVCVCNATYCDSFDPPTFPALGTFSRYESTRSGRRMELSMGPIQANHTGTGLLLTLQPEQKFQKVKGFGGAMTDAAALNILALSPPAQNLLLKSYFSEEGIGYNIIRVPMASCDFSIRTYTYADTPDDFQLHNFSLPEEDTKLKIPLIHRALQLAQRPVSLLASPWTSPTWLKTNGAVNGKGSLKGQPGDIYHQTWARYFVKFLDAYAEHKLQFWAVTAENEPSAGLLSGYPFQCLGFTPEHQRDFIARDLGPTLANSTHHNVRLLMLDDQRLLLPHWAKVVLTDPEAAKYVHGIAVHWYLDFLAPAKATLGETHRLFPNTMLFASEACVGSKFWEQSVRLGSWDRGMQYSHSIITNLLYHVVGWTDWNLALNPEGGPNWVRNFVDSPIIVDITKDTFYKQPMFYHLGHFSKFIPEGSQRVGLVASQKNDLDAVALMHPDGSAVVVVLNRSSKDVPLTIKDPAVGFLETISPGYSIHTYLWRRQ
In short: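 Normal human glucocerebrosidase (0.2 nM) with blue fluorogenic substrate (80 uM final) in citrate/phosphate pH 5.9 with 10mM sodium taurocholate, 0.01% tween-20; 40 min RT, NaOH/glycine stop; fluorescence Ex 365/Em 440; AC50 from a titration from 0.6 nM upwards.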

[2] = AP1 Signaling Pathway (AID 357; active means well fitted curve in either direction with a large enough effect, not every such curve was filed as active;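 further: ME-180 reporter cells stimulated with EGF at its EC50 level; on the % scale 0 is the no-effect control and ±100 the full control effect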); conditions: ME-180 AP-1-bla reporter, EGF-induced, beta-lactamase ratio, 5 h; at 7.69 µM (top of the series) unless noted
In short: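 Beta-lactamase reporter under AP-1 response element, ME-180 background. Stimulus: EC50 EGF. Compound exposure 5 h, 37 °C. Detection: CCF4, 2.5 h RT, 460/530 nm. Values: AC50 from titration.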

[3] = NFAT Signaling Pathway (AID 444; active means well fitted curve in either direction with a large enough effect, not every such curve was filed as active;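 further: carbachol stimulus at about its EC50 of 1 µM final; on the % scale 0 is the no-effect control and ±100 the full control effect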); conditions: Jurkat NFAT-bla M1, carbachol, beta-lactamase ratio, 5 h; at 7.69 µM (top of the series) unless noted
In short: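 Read-out: CCF4 FRET ratio (460 nm/530 nm) after 1 h RT dye loading, used for %activity and AC50 from titration series. Cells: Jurkat NFAT-β-lactamase/M1 line, treated with compound plus 1 uM carbachol for 5 h, 37 °C.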

[4] = Stat Signaling Pathway (AID 446; active means well fitted curve in either direction with a large enough effect, not every such curve was filed as active;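 further: ME-180 cervical cancer cells given 40 pM IL-6 alongside compound; SIE-controlled beta-lactamase reporter measured as 460/530 nm FRET emission ratio; on the % scale 0 is the no-effect control and ±100 the full control effect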); conditions: ME-180 SIE beta-lactamase reporter, IL-6 stimulated, 5 h; at 7.69 µM (top of the series) unless noted
In short: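 Compound effects on IL-6-induced STAT reporter activity were measured in ME-180 cells. After overnight culture, cells were co-treated with 40 pM IL-6 for 5 hrs before beta-lactamase substrate loading at room temperature.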

[5] = target: Glucocorticoid receptor (Homo sapiens) (UniProt P04150); assay: GR-GFP Redistribution (AID 450;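 active means compounds whose dose series gives a full or clear partial fitted curve of increased nuclear translocation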; further: potency means the concentration at half of the fitted maximal effect); conditions: U2OS GR-GFP nuclear translocation, laser cytometry, 2 h
Glucocorticoid receptor (Homo sapiens), sequence (P04150 whole entry, looked up, the tested form may be a part): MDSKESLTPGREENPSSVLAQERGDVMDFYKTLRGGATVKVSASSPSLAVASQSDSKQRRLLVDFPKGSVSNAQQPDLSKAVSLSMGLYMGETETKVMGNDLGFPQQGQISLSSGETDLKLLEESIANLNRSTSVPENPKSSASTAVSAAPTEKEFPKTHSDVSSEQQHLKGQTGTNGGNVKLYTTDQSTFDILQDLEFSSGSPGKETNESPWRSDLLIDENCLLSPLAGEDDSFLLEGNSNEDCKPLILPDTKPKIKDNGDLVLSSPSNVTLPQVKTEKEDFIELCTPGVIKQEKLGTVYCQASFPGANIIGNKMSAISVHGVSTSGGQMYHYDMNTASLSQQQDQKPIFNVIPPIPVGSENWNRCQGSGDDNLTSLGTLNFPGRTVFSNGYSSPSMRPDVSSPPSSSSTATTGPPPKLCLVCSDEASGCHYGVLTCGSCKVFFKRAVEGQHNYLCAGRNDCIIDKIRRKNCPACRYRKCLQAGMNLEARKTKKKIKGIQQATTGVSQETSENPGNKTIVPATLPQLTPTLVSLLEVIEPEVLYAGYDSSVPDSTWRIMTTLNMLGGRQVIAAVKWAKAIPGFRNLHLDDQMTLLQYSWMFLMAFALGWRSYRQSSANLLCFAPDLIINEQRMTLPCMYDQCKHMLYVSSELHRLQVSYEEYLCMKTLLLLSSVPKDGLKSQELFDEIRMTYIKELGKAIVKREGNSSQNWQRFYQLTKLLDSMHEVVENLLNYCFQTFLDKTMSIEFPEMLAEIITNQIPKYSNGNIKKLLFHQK

[6] = target: Glucocorticoid receptor (Homo sapiens) (UniProt P04150); assay: GR-EFC Redistribution (AID 451; calls by dose curve; further: potency means the concentration at half of the fitted maximal effect); conditions: CHO-K1 GR-EFC translocation, beta-gal luminescence, 2 h
In short: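 Translocation of GR-ED fusion to nuclear EA restores b-gal, read by luminescence after 1 h room-temperature detection. Engineered CHO-K1 biosensor cells, 1,000/well, exposed 2 h at 37 C to titrations up to 46 uM final.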

[7] = target: Mitogen-activated protein kinase 10 (Mus musculus) (UniProt Q61831); assay: JNK3 AlphaScreen Assay (AID 530; active means well fitted curve in either direction with a large enough effect, not every such curve was filed as active;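 further: kinase came from lysate of stimulated human HepG2 cells; signal reports phosphorylation of biotinylated GST-cJun 1-79 at Ser73 with 10 µM ATP; on the % scale 0 is the no-effect control and ±100 the full control effect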); conditions: JNK3 lysate, c-Jun phosphorylation; series mostly up to 57.1 µM
In short: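 qHTS titrations with 15 min compound pre-incubation before adding ATP (10 uM final). Read-out: AlphaScreen of Ser73-phosphorylated biotin-GST-cJun using HepG2 lysate JNK3 activated by IL-1β and TNFα.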

[8] = target: 3',5'-cyclic-AMP phosphodiesterase 4B (Homo sapiens) (UniProt Q07343); assay: qHTS Assay for Inhibitors of PDE-IV (AID 607; active means well fitted activation curve with a large enough effect in the main read-out, with a control signal flat, not every such curve was filed as active; further: % of control where 0% means no effect); conditions: HEK293 ACTOne CNG channel cells, membrane potential fluorescence; series mostly up to 22.9 µM
3',5'-cyclic-AMP phosphodiesterase 4B (Homo sapiens), sequence (Q07343 whole entry, looked up): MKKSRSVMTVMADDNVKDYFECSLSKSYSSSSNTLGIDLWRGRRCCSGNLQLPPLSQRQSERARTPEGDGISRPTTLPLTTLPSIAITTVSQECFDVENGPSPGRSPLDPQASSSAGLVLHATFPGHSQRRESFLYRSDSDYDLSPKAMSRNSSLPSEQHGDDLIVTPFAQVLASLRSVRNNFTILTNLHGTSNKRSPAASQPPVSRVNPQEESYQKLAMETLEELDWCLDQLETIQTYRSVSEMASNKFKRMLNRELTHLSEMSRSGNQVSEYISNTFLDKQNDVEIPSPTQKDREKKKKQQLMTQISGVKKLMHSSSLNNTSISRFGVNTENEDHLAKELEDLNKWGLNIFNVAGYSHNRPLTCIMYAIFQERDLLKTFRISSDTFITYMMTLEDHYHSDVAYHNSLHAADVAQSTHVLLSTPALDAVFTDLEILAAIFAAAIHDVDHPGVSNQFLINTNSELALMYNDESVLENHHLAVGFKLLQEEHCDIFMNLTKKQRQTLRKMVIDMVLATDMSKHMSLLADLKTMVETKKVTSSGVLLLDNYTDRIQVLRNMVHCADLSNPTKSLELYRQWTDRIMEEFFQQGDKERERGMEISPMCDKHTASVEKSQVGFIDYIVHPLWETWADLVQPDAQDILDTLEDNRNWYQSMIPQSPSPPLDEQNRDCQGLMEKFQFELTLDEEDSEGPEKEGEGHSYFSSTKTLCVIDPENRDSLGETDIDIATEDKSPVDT
In short: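 ACTOne HEK293 cells carry a modified cAMP-gated CNG channel and express endogenous PDE4; plated 1000 cells/well, compounds up to 22.9 uM final. Membrane-potential dye fluorescence (ex 535/em 590) was read; parental cells received 10 uM forskolin + 100 uM RO 20-1724.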

[9] = qHTS Assay for Identification of Small Molecule Agonists for Hypoxia Response Element Signaling Pathway (AID 914; active means well fitted activation curve with a large enough effect in the signal ratio, with a control signal flat, not every such curve was filed as active; the % refers to the signal ratio; further: % of control where 0% means no effect); conditions: ME-180 (cervical carcinoma) HRE-bla reporter, beta-lactamase ratio, CoCl2, 17 h; activation: stronger effect = higher value
In short: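 A beta-lactamase reporter under hypoxia response element control in ME-180 cells served as the system. Compound titrations plus EC50 CoCl2 ran 17 h at 37 degrees Celsius; AC50 values were fitted from %Activity.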

[10] = target: Dual specificity protein kinase CLK4 (Homo sapiens) (UniProt Q9HAZ1); assay: qHTS Assay for Inhibitors of CDC-like Kinase 4 (Kinase-Glo Assay) (AID 1770); conditions: recombinant Clk4, Kinase-Glo ATP depletion luminescence; series mostly up to 66.7 µM; further: nearly all actives have a fitted effect of over 65% in size; further: potency means the concentration at half of the fitted maximal effect
Dual specificity protein kinase CLK4 (Homo sapiens), sequence (Q9HAZ1 whole entry, looked up): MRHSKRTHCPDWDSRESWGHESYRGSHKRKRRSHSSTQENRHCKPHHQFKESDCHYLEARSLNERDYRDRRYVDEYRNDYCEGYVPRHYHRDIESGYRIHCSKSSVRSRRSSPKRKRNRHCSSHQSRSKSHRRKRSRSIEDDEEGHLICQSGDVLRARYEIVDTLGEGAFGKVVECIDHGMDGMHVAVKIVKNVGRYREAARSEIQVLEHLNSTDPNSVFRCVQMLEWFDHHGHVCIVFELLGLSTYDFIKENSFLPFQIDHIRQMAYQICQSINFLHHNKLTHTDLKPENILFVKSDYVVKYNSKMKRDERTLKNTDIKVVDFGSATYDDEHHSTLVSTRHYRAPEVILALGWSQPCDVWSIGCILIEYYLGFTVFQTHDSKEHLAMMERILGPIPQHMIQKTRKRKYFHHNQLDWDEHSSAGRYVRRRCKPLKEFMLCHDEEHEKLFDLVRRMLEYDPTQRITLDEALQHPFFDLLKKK
In short: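 Luminescent ATP-depletion read-out (Kinase-Glo) after 4.5 h room-temperature reaction of Clk4 (25 nM final) with RS peptide (100 uM) and ATP (1 uM), pH 7.5 Tris buffer with MgCl2 and DTT.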

[11] = target: Dual specificity protein kinase CLK4 (Homo sapiens) (UniProt Q9HAZ1); assay: qHTS Assay for Inhibitors of CDC-like Kinase 4 (ADP-Glo Assay) (AID 1771); conditions: recombinant CLK4, ADP-Glo luminescence; series mostly up to 80 µM; further: nearly all actives have a fitted effect of over 70% in size; further: potency means the concentration at half of the fitted maximal effect
In short: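 ADP production was read by ADP-Glo luminescence after residual ATP depletion, following 1 h room-temperature reaction of 25 nM Clk4, 1 uM ATP and 100 uM RS peptide with MgCl2, EGTA, DTT and Triton X-100.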

[12] = target: Dual specificity protein kinase CLK4 (Homo sapiens) (UniProt Q9HAZ1); assay: qHTS Assay for Inhibitors of CDC-like Kinase 4 (ADP-FP Assay) (AID 1795); conditions: Transcreener ADP fluorescence polarization; series mostly up to 50 µM; further: nearly all actives have a fitted effect of over 60% in size; further: potency means the concentration at half of the fitted maximal effect
In short: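 Kinase activity was measured as ADP production using Transcreener orange tracer (4 nM) and ADP antibody (1 ug/mL) fluorescence polarization, with ADP calculated from a calibration curve. The 1 h reaction contained 6.25 nM Clk4, 1 uM ATP and 100 uM RS peptide at pH 7.5 with Mg2+.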

[13] = target: Ubiquitin carboxyl-terminal hydrolase 1 (Homo sapiens) (UniProt O94782); assay: Inhibitors of USP1/UAF1: Pilot qHTS (AID 504865); conditions: purified USP1/UAF1, Ub-rhodamine cleavage fluorescence; series mostly up to 54.9 µM; further: nearly all actives have a fitted effect of over 35% in size; further: potency means the concentration at half of the fitted maximal effect
Ubiquitin carboxyl-terminal hydrolase 1 (Homo sapiens), sequence (O94782 whole entry, looked up): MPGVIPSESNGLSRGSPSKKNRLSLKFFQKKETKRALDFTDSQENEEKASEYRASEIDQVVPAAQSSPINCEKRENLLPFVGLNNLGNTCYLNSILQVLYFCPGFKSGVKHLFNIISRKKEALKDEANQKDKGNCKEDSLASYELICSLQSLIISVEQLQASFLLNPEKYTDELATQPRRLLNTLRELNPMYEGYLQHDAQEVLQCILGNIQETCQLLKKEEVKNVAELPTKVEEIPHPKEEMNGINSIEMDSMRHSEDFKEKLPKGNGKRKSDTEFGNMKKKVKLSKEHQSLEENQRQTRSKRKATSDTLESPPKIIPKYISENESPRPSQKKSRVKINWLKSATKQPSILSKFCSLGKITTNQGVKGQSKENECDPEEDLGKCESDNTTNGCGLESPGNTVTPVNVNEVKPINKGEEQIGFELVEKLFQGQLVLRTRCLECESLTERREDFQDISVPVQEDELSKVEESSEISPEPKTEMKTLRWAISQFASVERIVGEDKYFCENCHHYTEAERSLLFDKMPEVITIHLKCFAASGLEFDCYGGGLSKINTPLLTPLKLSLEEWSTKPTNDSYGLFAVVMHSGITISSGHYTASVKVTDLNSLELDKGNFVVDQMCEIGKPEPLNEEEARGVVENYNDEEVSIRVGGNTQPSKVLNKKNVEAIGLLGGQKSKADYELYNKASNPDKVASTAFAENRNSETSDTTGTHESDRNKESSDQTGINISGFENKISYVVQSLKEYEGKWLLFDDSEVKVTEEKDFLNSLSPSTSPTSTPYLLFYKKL
In short: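 Deubiquitinase activity followed as kinetic rhodamine fluorescence release from 150 nM Ub-Rho. 1 nM USP1/UAF1 with compound, after 15 min room-temperature preincubation, in HEPES pH 7.8 buffer containing TCEP, EDTA, BSA and Tween-20.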

[14] = Primary qHTS for small molecule stabilizers of the endoplasmic reticulum resident proteome: Secreted ER Calcium Modulated Protein (SERCaMP) assay (AID 1508630); conditions: SH-SY5Y GLuc-SERCaMP (Gaussia luciferase released on ER calcium loss) secretion, thapsigargin, luminescence; series mostly up to 38.4 µM; further: on the % scale 0 is the no-effect control and ±100 the full control effect
In short: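 The SH-SY5Y reporter protocol was run at 3 concentrations up to 38.3 uM (primary) or 11 concentrations (follow-up): 16 h compound, 100 nM thapsigargin for 4 h, then extracellular luciferase luminescence.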

[15] = target: Cytochrome P450 3A4 (Homo sapiens) (UniProt P08684); assay: qHTS Assay for Inhibitors and Substrates of Cytochrome P450 3A4 (AID 884); conditions: recombinant CYP3A4, Luciferin-PPXE luminescence; series mostly up to 57.1 µM; further: potency means the concentration at half of the fitted maximal effect; nearly all actives have a fitted effect of over 50% in size
Cytochrome P450 3A4 (Homo sapiens), sequence (P08684 whole entry, looked up): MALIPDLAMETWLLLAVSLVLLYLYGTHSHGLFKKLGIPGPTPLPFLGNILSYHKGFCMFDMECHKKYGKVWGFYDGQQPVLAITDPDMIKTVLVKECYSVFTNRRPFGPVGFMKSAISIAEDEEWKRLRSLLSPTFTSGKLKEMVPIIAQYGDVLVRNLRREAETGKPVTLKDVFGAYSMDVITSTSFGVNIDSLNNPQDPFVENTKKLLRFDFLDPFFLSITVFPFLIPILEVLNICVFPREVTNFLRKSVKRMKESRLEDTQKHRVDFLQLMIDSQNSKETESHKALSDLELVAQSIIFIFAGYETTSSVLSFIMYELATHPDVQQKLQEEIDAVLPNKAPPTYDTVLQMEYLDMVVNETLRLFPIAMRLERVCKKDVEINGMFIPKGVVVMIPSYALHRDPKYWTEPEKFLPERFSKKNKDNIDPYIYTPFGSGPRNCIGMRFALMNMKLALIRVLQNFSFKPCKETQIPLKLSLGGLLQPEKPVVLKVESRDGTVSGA
In short: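 Luminescent readout of luciferin produced by CYP3A4 (20 nM) dealkylation of Luciferin-PPXE, 25 uM (its KM). NADPH-driven reaction ran 60 min at RT after 10 min compound preincubation; data scaled to 57 uM ketoconazole as 100% inhibition.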

[16] = target: Cytochrome P450 3A4 (Homo sapiens) (UniProt P08684); assay: qHTS Assay for Activators of Cytochrome P450 3A4 (AID 885); conditions: recombinant CYP3A4, Luciferin-PPXE luminescence, 60 min; series mostly up to 57.1 µM; further: nearly all actives have a fitted effect of over 65% in size
In short: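 CYP3A4 activity: Luciferin-PPXE O-dealkylation, 25uM substrate, 200mM KPO4, RT throughout. Read-out is luciferase luminescence; higher values reflect activation.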

[17] = target: Cytochrome P450 2D6 (Homo sapiens) (UniProt P10635); assay: qHTS Assay for Inhibitors and Substrates of Cytochrome P450 2D6 (AID 891); conditions: recombinant CYP2D6, luciferin-ME EGE luminescence; series mostly up to 57.1 µM; further: potency means the concentration at half of the fitted maximal effect; nearly all actives have a fitted effect of over 60% in size
Cytochrome P450 2D6 (Homo sapiens), sequence (P10635 whole entry, looked up): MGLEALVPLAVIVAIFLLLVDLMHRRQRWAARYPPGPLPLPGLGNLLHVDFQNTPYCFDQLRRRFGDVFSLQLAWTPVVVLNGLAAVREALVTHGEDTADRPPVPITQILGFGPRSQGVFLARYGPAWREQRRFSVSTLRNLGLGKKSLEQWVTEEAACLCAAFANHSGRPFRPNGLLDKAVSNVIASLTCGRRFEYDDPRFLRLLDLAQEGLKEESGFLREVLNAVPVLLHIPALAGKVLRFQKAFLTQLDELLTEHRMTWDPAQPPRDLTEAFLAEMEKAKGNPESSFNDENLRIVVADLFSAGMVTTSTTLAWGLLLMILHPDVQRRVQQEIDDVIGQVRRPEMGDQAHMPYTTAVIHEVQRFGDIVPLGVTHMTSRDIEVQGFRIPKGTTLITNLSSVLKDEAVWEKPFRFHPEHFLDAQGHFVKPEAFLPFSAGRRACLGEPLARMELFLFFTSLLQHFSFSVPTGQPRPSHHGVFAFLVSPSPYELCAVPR
In short: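 Luminescent read-out of luciferin formed by 5 nM human CYP2D6 demethylating 30 uM Luciferin-ME EGE (Km level) over 60 min at room temperature after NADPH regeneration addition. Data normalized to full inhibition by 1.43 uM quinidine.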

CN1CCN(c2cc(-c3ccccc3Cl)ncn2)CC1
inactive: Potency [1] > 11.4 µM | activity change, negative = inhibition [2] -6.42% | activity change, negative = inhibition [3] 3.06% | activity, negative = inhibition [4] -1.39% | Potency [5] > 46 µM | Potency [6] > 46 µM | Potency [7] | Potency [8] | activation [9] 18% | Potency [10] | Potency [11] | Potency [12] | Potency [13] | outcome [14]

COc1ccc(CNc2ccnc(-c3ccccc3OC)n2)c(OC)c1
inactive: Potency [1] > 11.4 µM | activity change, negative = inhibition [2] 3.33% | activity change, negative = inhibition [3] -9.22% | activity, negative = inhibition [4] 1.07% | Potency [5] > 46 µM | Potency [6] > 46 µM | Potency [7] | Potency [16] | Potency [10] | Potency [11] | Potency [12] | outcome [14]
active: Potency [15] 6.31 µM | Potency [17] 3.98 µM

COc1ccc(-c2nc3cnc(OC)nc3n(-c3ccccc3)c2=O)cc1
inactive: Potency [1] > 11.4 µM | activity change, negative = inhibition [2] -6.09% | activity change, negative = inhibition [3] 10.5% | activity, negative = inhibition [4] -1.78% | Potency [5] > 9.22 µM | Potency [6] > 46 µM | Potency [7] | Potency [8] | Potency [10] | Potency [11] | Potency [12] | Potency [13] | outcome [14]

Cc1ccccc1-c1cc(N2CCNCC2)ncn1
inactive: Potency [1] > 11.4 µM | activity change, negative = inhibition [2] 8.27% | activity change, negative = inhibition [3] 15.7% | activity, negative = inhibition [4] 8.55% | Potency [5] > 46 µM | Potency [6] > 46 µM | Potency [7] | Potency [8] | Potency [10] | Potency [11] | Potency [12] | Potency [13] | outcome [14]

c1cn(-c2cc(-c3ccc4c(c3)OCO4)ncn2)cn1
active: Potency [10] 3.16 µM | Potency [11] 2.82 µM | Potency [12] 2 µM | Potency [13] 17.8 µM
inactive: Potency [1] > 11.4 µM | activity change, negative = inhibition [2] 13.6% | activity change, negative = inhibition [3] 13.4% | activity, negative = inhibition [4] 6.1% | Potency [5] > 46 µM | Potency [6] > 46 µM | Potency [7] | Potency [8] | outcome [14]

c1cncc(-c2nc(-n3ccnc3)c3ccccc3n2)c1
inactive: Potency [1] > 11.4 µM | activity change, negative = inhibition [2] 14.5% | activity change, negative = inhibition [3] 8.3% | activity, negative = inhibition [4] -3.82% | Potency [5] > 46 µM | Potency [6] > 46 µM | Potency [7] | Potency [8] | outcome [14]
active: Potency [10] 11.2 µM | Potency [11] 11.2 µM | Potency [12] 12.6 µM

CN(C)C(=O)c1ccc(-c2cncnc2N(C)Cc2ccco2)cc1
inactive: Potency [1] > 11.4 µM | activity change, negative = inhibition [2] -9.99% | activity change, negative = inhibition [3] -12.8% | activity, negative = inhibition [4] 3.83% | Potency [5] > 46 µM | Potency [6] > 46 µM | Potency [7] | Potency [8] | Potency [10] | Potency [11] | Potency [12] | Potency [13] | outcome [14]
